{
  "source": "paper PMC7819943",
  "about": "“Rice protein-binding microarrays: a tool to detect cis-acting elements near promoter regions in rice”",
  "note": "The full ranking holds about 68,000 sequences; the median of “fluorescence intensity (a.u.)” is about 9,100, and the highest 2% start at about 16,000. The sample holds the highest values, similar sequences and a random draw of the others, so the mix is not that of the screen.",
  "data": [
    {"target": "OsWRKY34 (Oryza sativa, UniProt Q0JBA9 1-250)", "sequence (Q0JBA9 entry or part of it)": "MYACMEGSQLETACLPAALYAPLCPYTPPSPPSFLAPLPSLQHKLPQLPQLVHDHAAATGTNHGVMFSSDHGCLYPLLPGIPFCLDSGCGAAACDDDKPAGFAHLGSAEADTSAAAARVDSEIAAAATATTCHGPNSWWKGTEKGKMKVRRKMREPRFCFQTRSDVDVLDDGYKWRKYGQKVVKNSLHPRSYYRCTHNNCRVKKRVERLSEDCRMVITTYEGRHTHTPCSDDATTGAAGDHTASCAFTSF", "test": "protein-binding microarray (RPBM); PBS, 2% BSA, 51.3 ng/ul salmon testes DNA, 50 uM zinc acetate, 200 nM TF, 25 C, 1 h; high values mean tight binding", "details": "protein: recombinant; tags: N-terminal polyhistidine and DsRed monomer fusion (pET32a); label: CyDye5-dUTP incorporated in the synthesized complementary strand; 3' TTTTT single-stranded linker to array surface; dsDNA, one strand shown", "in_short": "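For the binding signal, per-feature fluorescence intensity was read in arbitrary units on an Axon 4000B scanner. Before scanning, a 2% BSA-blocked custom Agilent array made double-stranded with Cy5-dUTP was washed after 1 h at 25 °C with 200 nM protein and 50 µM zinc acetate. The proteins were Ni–NTA-purified transcription factors with N-terminal polyhistidine and DsRed fusions, expressed in E. coli BL21-CodonPlus.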", "values": [
      {"sequence": "TCCCTAAATATTTGACGCCGTTGACTTTTTTAAACATGTTCGGAGTCACCTAGTGCAG", "binding signal": "26400 fluorescence intensity (a.u.)"},
      {"sequence": "TGTTTTTCCTGTGTTTTGCAATCCTCTGTTTTACACTTACCGGAGTCACCTAGTGCAG", "binding signal": "13000 fluorescence intensity (a.u.)"},
      {"sequence": "CTCGTGCTGCTTCCACCCCTCCCTCGTCGCCTTGCCAGTTCGGAGTCACCTAGTGCAG", "binding signal": "9440 fluorescence intensity (a.u.)"},
      {"sequence": "GGGATTGGATTGGGTTGGGTTGGATTGGAGAGAGAGAATGCGGAGTCACCTAGTGCAG", "binding signal": "31400 fluorescence intensity (a.u.)"},
      {"sequence": "GTTTGACTTTTTTACTAGTCAAACTTATTTAAGTTTGACCCGGAGTCACCTAGTGCAG", "binding signal": "17500 fluorescence intensity (a.u.)"},
      {"sequence": "GACGTGTTTGGTCTTCGGTTCGGTGGGTCTCAAGTTCTGACGGAGTCACCTAGTGCAG", "binding signal": "19400 fluorescence intensity (a.u.)"},
      {"sequence": "GCAATTATTAATGTACCGCTCCGTTTTCATTTTTGGGTTGCGGAGTCACCTAGTGCAG", "binding signal": "8630 fluorescence intensity (a.u.)"},
      {"sequence": "CAAAGTTGTGTGTTGTGAAGTGTGAAGGAGAGCTCTATTTCGGAGTCACCTAGTGCAG", "binding signal": "8610 fluorescence intensity (a.u.)"},
      {"sequence": "TGGCTCCGCCACGTCCTCGTCGCCTGGAACTCGCTCGTCTCGGAGTCACCTAGTGCAG", "binding signal": "8680 fluorescence intensity (a.u.)"},
      {"sequence": "AGGAAATGTCTCATCAAATACTAGATTGGTTTTTTTTTACCGGAGTCACCTAGTGCAG", "binding signal": "8960 fluorescence intensity (a.u.)"},
      {"sequence": "TTGTTTGACTCTTTTTTAATTAAATTTCTATAAGTTTAATCGGAGTCACCTAGTGCAG", "binding signal": "8280 fluorescence intensity (a.u.)"},
      {"sequence": "TGTAAGCTTATGTGTCATCTTTCTTTGTTTGTGAAGAACCCGGAGTCACCTAGTGCAG", "binding signal": "8190 fluorescence intensity (a.u.)"},
      {"sequence": "TTGCAAAATTTAAAATTATGTTGTCATTGTAATATATTTTCGGAGTCACCTAGTGCAG", "binding signal": "8440 fluorescence intensity (a.u.)"},
      {"sequence": "TCATCTCATCTCTCTCGTTTTTATATGCACGTTTTTCAAACGGAGTCACCTAGTGCAG", "binding signal": "9530 fluorescence intensity (a.u.)"},
      {"sequence": "TGCGTTTATTTATACCGTTGTCCTCGCGTACTGTTTTATTCGGAGTCACCTAGTGCAG", "binding signal": "19400 fluorescence intensity (a.u.)"},
      {"sequence": "ACCGTGTTGCTGCCTGGTGCTCGCTTTGTTCGTAGGCCTTCGGAGTCACCTAGTGCAG", "binding signal": "8520 fluorescence intensity (a.u.)"},
      {"sequence": "GTTGGGAAGGAAAGGGAGGGGTTGGTGCTCTCCTCCTCTTCGGAGTCACCTAGTGCAG", "binding signal": "9740 fluorescence intensity (a.u.)"},
      {"sequence": "CTCTGACCATATATCACGTTCTACGTCCAGGTCAAATCACCGGAGTCACCTAGTGCAG", "binding signal": "8730 fluorescence intensity (a.u.)"},
      {"sequence": "GGTTGGTGTGGACCTTGCCCATTGTGAAACTTTGGTCAAACGGAGTCACCTAGTGCAG", "binding signal": "8070 fluorescence intensity (a.u.)"},
      {"sequence": "AAACGCTATTGACTTTTTTTATAAATGTATGACCATTCGTCGGAGTCACCTAGTGCAG", "binding signal": "10400 fluorescence intensity (a.u.)"},
      {"sequence": "GCTGGCGCCGGAGAGAGAGAGTGGGTTGGTTGTAATAAATCGGAGTCACCTAGTGCAG", "binding signal": "9290 fluorescence intensity (a.u.)"},
      {"sequence": "GGGTGCTGGGGCTTTGGCTGCCTTGACTTGGATTGCCTTCCGGAGTCACCTAGTGCAG", "binding signal": "8640 fluorescence intensity (a.u.)"},
      {"sequence": "CATGCGGGGCGCGGGCGGCGGTGCAGGGCGGGGTGCGGCCCGGAGTCACCTAGTGCAG", "binding signal": "8730 fluorescence intensity (a.u.)"},
      {"sequence": "CACACCACACACTGATGCAACGGCACTTAAGCGCACGAAGCGGAGTCACCTAGTGCAG", "binding signal": "8060 fluorescence intensity (a.u.)"},
      {"sequence": "ACTGTGGTTATCTTGCTATCTCTCCTACTCGCTCTGTCAACGGAGTCACCTAGTGCAG", "binding signal": "16500 fluorescence intensity (a.u.)"},
      {"sequence": "GGAGCTAGTCCAACCTACCGCAGTCACACCACCCCGCTATCGGAGTCACCTAGTGCAG", "binding signal": "9270 fluorescence intensity (a.u.)"},
      {"sequence": "TCTCGTTTCGTTCGTGTATCATGTTTTTTTTTGGGTCGCTCGGAGTCACCTAGTGCAG", "binding signal": "8730 fluorescence intensity (a.u.)"},
      {"sequence": "TTCGGTTGGGTGGAGGAAGCGCGGGTGAAAAAGGTGGGGACGGAGTCACCTAGTGCAG", "binding signal": "10600 fluorescence intensity (a.u.)"},
      {"sequence": "TTTAAATAAAACGAATGGTCAAACGTTGATAAAAAGTCAACGGAGTCACCTAGTGCAG", "binding signal": "13300 fluorescence intensity (a.u.)"},
      {"sequence": "GCTTCGTTGGCTCCGTGAAACTGTCTCTCTCTCCCAACTCCGGAGTCACCTAGTGCAG", "binding signal": "8030 fluorescence intensity (a.u.)"},
      {"sequence": "GATTTGATGGATTTGTTGAGAGATATGCTTCTTAAGCCAACGGAGTCACCTAGTGCAG", "binding signal": "8300 fluorescence intensity (a.u.)"},
      {"sequence": "CCGAATCCGGCCACCCCGCCGCCTCCACGCGCATCACCGCCGGAGTCACCTAGTGCAG", "binding signal": "11100 fluorescence intensity (a.u.)"},
      {"sequence": "TTACATTTTAGGACATATATTTGGGGAGCTTCTTGGCTGTCGGAGTCACCTAGTGCAG", "binding signal": "10800 fluorescence intensity (a.u.)"},
      {"sequence": "GCGGGATCGCGCGGGCGGCGGCGGCGGCGGGGAGGGGATGCGGAGTCACCTAGTGCAG", "binding signal": "16900 fluorescence intensity (a.u.)"},
      {"sequence": "TTTGTACCCGTTTTCTACTTTTTTTGTTTCATATTATTAACGGAGTCACCTAGTGCAG", "binding signal": "10900 fluorescence intensity (a.u.)"},
      {"sequence": "GATGTTCCTGGCCGTGATCGAGCTCCTGCGTTCTTGCTTACGGAGTCACCTAGTGCAG", "binding signal": "10400 fluorescence intensity (a.u.)"},
      {"sequence": "GGGTATATACCGTGACCCTGATCGCCACACCGACCGGATACGGAGTCACCTAGTGCAG", "binding signal": "13600 fluorescence intensity (a.u.)"},
      {"sequence": "CGATGGCTGGAGGGGAGGCGGCGGCGCATCGTGGCGGGCGCGGAGTCACCTAGTGCAG", "binding signal": "8030 fluorescence intensity (a.u.)"},
      {"sequence": "ACACTGCCACTCTCTCCCTAGGCCTATAAATACCACCAGTCGGAGTCACCTAGTGCAG", "binding signal": "8340 fluorescence intensity (a.u.)"},
      {"sequence": "TTCCTTTGTTTAGTTGTTTGTTTTACATTCCACTCTACTACGGAGTCACCTAGTGCAG", "binding signal": "9220 fluorescence intensity (a.u.)"},
      {"sequence": "GCTCTTATCCCGAGCTCGTGTCACTGGTGGGGTGGGGCCCCGGAGTCACCTAGTGCAG", "binding signal": "16600 fluorescence intensity (a.u.)"},
      {"sequence": "CTATTTTGGCCACTCGGGAGATGGTGTTGTTTCTGAATTTCGGAGTCACCTAGTGCAG", "binding signal": "8180 fluorescence intensity (a.u.)"},
      {"sequence": "AAACATGTTTAAAAAAGTCAACGGCGTCAAACATTTAGGGCGGAGTCACCTAGTGCAG", "binding signal": "13800 fluorescence intensity (a.u.)"},
      {"sequence": "TCATGGGCGGGTTGAGCAATGTTTCTTGTGATTAGTCTCACGGAGTCACCTAGTGCAG", "binding signal": "16300 fluorescence intensity (a.u.)"}
    ]}
  ]
}
